Measurements reported in ChEMBL document CHEMBL2218924, “A broad activity screen in support of a chemogenomic map for kinase signalling research and drug discovery” (Biochem J, 2013).

Columns and labels:
[1] = biological target: T1, Serine/threonine-protein kinase 17A (Homo sapiens) (UniProt Q9UEE5); conditions: at 10 µM
T1 sequence (whole entry): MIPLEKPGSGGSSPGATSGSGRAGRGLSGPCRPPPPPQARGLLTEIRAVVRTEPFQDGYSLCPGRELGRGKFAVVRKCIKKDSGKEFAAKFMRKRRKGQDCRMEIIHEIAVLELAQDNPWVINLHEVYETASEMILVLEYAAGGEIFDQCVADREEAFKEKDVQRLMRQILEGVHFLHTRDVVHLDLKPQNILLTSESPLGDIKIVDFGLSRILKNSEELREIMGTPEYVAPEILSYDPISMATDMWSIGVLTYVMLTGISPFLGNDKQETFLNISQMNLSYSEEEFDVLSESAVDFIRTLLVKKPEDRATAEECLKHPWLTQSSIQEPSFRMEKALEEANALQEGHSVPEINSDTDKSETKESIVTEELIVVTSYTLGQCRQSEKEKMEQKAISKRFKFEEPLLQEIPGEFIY

[2] = biological target: T2, Dual specificity tyrosine-phosphorylation-regulated kinase 2 (Homo sapiens) (UniProt Q92630); conditions: at 1 µM
T2 sequence (whole entry): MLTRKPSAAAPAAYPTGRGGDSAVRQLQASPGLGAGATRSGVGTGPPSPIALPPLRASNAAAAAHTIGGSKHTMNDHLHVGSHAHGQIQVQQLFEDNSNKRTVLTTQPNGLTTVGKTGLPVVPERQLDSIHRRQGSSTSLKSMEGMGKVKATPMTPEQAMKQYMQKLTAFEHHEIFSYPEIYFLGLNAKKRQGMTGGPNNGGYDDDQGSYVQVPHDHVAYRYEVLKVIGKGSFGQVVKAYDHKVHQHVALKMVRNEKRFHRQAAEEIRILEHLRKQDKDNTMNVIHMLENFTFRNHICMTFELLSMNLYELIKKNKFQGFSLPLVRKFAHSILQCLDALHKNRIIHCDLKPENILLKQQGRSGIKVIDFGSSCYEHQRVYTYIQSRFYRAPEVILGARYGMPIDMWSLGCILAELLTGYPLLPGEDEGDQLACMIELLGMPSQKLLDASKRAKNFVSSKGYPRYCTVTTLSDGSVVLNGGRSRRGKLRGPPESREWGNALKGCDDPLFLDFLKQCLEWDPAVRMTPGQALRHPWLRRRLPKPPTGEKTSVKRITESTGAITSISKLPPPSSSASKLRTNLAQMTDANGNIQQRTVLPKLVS

[3] = biological target: T2, Dual specificity tyrosine-phosphorylation-regulated kinase 2 (Homo sapiens); conditions: at 10 µM
[4] = biological target: T3, Ephrin type-A receptor 1 (Homo sapiens) (UniProt P21709); conditions: at 1 µM
T3 sequence (whole entry): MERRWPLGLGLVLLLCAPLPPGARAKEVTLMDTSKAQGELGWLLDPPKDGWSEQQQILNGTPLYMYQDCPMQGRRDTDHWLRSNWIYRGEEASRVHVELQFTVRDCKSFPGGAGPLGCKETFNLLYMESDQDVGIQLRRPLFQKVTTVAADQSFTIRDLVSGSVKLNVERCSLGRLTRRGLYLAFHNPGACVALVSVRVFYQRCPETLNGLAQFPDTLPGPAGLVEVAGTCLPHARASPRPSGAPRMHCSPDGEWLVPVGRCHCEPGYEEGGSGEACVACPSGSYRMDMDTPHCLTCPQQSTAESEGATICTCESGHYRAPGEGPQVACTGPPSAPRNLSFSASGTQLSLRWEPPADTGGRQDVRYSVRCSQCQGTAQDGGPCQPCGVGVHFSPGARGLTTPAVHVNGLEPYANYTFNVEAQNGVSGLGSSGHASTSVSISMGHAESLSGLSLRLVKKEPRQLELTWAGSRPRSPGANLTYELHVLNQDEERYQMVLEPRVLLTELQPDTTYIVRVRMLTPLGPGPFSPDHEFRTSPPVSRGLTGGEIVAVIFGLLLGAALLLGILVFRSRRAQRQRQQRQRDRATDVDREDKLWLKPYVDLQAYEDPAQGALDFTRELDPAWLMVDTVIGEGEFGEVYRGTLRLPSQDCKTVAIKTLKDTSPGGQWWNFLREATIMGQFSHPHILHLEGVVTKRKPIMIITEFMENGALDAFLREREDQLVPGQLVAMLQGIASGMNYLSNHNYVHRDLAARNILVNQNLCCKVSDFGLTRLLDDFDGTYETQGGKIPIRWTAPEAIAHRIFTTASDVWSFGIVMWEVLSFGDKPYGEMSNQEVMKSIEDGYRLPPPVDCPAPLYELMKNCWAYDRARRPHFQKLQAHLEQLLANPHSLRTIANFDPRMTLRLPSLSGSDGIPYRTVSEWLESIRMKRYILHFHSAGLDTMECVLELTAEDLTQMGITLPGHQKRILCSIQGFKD

[5] = biological target: T3, Ephrin type-A receptor 1 (Homo sapiens); conditions: at 10 µM
[6] = biological target: Ephrin type-A receptor 2 (Homo sapiens) (UniProt P29317); conditions: at 1 µM
[7] = biological target: Ephrin type-A receptor 2 (Homo sapiens) (UniProt P29317); conditions: at 10 µM
[8] = biological target: T4, Ephrin type-A receptor 3 (Homo sapiens) (UniProt P29320); conditions: at 1 µM
T4 sequence (whole entry): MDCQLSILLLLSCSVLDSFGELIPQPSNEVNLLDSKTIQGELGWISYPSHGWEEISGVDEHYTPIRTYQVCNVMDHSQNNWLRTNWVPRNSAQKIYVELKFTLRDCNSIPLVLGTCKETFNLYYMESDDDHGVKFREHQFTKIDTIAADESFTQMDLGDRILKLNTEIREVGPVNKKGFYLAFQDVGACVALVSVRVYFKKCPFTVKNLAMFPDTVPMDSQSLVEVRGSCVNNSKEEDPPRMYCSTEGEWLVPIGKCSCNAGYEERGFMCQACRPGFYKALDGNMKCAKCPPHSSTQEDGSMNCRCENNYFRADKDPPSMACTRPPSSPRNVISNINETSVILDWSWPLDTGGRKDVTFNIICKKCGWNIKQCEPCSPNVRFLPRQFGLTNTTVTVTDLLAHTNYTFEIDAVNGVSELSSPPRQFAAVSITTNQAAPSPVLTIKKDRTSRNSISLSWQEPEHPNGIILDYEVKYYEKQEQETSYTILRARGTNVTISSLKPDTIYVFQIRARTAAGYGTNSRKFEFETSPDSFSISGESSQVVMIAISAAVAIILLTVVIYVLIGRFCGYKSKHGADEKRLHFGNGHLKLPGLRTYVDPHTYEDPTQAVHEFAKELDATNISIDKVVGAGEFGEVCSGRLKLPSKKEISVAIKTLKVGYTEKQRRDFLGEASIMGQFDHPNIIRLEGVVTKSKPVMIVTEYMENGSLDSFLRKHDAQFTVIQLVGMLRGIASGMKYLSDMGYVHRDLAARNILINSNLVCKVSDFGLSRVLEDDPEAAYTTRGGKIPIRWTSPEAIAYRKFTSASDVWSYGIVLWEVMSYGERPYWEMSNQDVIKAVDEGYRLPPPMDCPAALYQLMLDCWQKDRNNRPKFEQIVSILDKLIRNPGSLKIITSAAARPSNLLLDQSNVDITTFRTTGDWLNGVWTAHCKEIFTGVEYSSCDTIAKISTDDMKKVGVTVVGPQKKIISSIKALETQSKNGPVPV

[9] = biological target: T4, Ephrin type-A receptor 3 (Homo sapiens); conditions: at 10 µM
[10] = biological target: Ephrin type-A receptor 4 (Homo sapiens) (UniProt P54764); conditions: at 1 µM
[11] = biological target: Ephrin type-A receptor 4 (Homo sapiens) (UniProt P54764); conditions: at 10 µM
[12] = biological target: Ephrin type-A receptor 5 (Homo sapiens) (UniProt P54756); conditions: at 1 µM
[13] = biological target: Ephrin type-A receptor 5 (Homo sapiens) (UniProt P54756); conditions: at 10 µM
[14] = biological target: Ephrin type-A receptor 7 (Homo sapiens) (UniProt Q15375); conditions: at 1 µM
[15] = biological target: Ephrin type-A receptor 7 (Homo sapiens) (UniProt Q15375); conditions: at 10 µM
[16] = biological target: T5, Ephrin type-A receptor 8 (Homo sapiens) (UniProt P29322); conditions: at 1 µM
T5 sequence (whole entry): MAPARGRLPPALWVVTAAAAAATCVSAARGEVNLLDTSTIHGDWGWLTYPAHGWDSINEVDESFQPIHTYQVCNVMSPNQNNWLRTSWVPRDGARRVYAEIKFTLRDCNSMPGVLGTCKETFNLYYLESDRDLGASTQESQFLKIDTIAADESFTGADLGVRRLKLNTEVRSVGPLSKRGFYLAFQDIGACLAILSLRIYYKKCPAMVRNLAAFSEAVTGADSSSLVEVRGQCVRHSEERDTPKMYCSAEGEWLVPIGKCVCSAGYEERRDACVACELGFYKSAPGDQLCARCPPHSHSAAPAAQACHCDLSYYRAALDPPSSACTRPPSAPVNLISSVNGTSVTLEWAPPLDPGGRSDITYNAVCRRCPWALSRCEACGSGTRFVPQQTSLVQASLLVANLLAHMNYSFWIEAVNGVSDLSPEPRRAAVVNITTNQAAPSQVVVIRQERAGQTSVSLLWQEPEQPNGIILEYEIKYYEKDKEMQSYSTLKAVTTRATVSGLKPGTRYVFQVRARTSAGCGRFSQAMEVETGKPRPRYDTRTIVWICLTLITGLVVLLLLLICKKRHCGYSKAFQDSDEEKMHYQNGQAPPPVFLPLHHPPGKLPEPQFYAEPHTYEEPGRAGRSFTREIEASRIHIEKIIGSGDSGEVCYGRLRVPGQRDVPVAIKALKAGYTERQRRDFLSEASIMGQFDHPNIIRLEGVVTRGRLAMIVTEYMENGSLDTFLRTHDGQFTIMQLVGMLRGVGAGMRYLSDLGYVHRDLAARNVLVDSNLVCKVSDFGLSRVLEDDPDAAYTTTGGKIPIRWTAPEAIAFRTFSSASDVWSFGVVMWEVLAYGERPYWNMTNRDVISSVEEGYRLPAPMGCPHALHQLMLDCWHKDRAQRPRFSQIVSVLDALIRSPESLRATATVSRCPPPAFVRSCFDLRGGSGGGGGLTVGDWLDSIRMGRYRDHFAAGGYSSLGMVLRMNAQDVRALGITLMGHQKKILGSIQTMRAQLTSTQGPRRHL

[17] = biological target: T5, Ephrin type-A receptor 8 (Homo sapiens); conditions: at 10 µM
[18] = biological target: T6, Ephrin type-B receptor 1 (Homo sapiens) (UniProt P54762); conditions: at 1 µM
T6 sequence (whole entry): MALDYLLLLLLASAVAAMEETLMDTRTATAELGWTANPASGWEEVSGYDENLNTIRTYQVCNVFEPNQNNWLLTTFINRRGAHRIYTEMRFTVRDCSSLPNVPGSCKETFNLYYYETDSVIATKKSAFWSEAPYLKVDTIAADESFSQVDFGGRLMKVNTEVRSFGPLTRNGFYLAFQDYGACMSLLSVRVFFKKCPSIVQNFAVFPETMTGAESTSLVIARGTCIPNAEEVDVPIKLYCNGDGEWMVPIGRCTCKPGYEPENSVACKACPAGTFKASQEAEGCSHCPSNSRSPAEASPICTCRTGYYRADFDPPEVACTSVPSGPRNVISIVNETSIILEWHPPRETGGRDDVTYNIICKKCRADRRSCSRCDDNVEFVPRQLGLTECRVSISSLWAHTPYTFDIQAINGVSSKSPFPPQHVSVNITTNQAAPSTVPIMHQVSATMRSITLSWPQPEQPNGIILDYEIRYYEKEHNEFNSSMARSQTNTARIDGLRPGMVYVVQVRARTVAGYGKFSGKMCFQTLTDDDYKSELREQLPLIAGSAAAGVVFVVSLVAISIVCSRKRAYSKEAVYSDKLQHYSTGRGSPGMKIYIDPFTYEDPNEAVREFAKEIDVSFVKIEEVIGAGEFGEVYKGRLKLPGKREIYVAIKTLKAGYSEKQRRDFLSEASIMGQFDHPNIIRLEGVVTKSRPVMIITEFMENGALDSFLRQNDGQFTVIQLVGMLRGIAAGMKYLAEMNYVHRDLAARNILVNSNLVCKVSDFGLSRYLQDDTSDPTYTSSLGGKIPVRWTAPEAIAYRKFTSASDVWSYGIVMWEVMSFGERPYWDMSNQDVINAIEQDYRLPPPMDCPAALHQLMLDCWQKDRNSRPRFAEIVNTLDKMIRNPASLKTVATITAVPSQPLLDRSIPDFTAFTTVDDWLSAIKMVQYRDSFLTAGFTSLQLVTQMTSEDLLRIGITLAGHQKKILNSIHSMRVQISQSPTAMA

[19] = biological target: Epidermal growth factor receptor (Homo sapiens) (UniProt P00533); conditions: at 1 µM
[20] = biological target: Epidermal growth factor receptor (Homo sapiens) (UniProt P00533); conditions: at 10 µM

Ephrin type-A receptor 7 (Homo sapiens), sequence (Q15375 28-998 limits assumed): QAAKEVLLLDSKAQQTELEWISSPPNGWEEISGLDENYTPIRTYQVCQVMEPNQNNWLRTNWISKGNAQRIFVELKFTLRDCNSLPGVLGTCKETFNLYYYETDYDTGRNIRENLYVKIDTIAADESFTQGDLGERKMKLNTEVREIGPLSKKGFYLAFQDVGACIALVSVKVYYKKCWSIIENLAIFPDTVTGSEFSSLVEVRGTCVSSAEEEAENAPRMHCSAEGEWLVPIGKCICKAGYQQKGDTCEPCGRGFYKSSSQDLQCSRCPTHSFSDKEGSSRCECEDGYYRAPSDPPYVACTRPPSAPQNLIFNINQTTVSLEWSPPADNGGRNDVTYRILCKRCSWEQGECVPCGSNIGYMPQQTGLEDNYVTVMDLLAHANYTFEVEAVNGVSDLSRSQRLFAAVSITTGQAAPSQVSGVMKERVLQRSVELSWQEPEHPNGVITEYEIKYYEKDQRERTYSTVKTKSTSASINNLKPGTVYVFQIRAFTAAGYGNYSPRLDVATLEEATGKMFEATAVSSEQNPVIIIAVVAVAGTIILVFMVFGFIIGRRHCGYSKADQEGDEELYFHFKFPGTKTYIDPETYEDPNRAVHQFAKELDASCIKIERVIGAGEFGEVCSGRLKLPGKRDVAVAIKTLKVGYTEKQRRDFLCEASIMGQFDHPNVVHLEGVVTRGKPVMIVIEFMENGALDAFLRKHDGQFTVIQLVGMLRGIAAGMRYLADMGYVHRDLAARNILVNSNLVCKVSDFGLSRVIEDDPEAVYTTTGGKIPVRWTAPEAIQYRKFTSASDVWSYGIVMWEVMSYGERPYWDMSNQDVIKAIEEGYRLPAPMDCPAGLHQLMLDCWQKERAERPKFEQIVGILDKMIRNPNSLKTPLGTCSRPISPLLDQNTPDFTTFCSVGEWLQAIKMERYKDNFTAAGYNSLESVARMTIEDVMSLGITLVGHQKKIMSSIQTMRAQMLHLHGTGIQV
Ephrin type-A receptor 2 (Homo sapiens), sequence (P29317 whole entry): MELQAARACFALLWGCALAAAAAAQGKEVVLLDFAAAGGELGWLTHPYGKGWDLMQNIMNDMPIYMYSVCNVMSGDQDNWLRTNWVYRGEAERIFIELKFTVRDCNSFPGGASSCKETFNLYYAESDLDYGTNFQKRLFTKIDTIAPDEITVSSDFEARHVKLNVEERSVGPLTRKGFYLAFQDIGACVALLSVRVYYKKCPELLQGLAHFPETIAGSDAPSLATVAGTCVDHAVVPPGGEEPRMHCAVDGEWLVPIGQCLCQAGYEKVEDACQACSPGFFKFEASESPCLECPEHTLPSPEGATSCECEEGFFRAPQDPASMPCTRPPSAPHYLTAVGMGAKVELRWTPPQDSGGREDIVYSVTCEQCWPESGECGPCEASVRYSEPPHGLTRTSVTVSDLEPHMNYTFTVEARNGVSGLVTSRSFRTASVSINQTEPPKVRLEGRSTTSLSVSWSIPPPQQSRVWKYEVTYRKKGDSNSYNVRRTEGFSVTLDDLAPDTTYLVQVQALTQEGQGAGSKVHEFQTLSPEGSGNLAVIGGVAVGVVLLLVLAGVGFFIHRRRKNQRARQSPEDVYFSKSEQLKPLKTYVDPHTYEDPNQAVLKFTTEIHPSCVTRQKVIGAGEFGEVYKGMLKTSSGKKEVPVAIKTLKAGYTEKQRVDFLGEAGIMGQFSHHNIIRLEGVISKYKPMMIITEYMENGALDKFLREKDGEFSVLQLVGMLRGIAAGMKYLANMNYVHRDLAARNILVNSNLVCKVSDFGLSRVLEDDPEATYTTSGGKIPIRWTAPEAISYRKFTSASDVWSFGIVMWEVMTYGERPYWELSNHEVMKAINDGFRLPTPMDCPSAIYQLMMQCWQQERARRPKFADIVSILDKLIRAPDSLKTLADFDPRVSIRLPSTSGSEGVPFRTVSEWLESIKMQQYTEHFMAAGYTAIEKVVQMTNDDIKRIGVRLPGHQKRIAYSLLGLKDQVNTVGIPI
Ephrin type-A receptor 5 (Homo sapiens), sequence (P54756 whole entry): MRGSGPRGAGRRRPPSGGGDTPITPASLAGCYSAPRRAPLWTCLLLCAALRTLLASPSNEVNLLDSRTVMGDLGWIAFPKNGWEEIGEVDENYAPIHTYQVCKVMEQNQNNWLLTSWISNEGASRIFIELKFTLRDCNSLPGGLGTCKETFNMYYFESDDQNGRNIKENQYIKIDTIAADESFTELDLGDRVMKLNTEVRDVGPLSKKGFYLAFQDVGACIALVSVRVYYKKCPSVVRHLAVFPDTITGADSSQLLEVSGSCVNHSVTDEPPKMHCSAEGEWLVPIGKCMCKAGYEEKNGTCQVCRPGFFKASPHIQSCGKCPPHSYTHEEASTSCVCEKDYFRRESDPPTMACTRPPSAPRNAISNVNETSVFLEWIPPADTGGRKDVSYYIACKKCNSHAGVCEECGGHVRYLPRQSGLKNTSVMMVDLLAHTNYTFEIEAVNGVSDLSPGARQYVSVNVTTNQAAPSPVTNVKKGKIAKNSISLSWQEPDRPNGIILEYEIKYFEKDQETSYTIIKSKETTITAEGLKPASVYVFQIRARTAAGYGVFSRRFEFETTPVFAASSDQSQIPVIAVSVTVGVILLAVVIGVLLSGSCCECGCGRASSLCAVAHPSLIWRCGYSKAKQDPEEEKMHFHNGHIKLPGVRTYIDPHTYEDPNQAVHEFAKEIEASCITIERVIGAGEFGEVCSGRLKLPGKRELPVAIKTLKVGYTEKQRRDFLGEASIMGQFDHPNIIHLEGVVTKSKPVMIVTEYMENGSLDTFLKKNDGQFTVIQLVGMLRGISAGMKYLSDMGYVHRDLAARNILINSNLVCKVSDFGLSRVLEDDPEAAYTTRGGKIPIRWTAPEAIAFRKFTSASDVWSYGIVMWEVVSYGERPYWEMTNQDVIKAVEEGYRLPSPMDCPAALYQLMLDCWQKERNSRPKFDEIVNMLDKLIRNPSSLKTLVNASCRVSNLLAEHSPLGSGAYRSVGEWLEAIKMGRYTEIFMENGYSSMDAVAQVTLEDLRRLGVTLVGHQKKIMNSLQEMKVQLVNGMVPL
Ephrin type-A receptor 4 (Homo sapiens), sequence (P54764 whole entry): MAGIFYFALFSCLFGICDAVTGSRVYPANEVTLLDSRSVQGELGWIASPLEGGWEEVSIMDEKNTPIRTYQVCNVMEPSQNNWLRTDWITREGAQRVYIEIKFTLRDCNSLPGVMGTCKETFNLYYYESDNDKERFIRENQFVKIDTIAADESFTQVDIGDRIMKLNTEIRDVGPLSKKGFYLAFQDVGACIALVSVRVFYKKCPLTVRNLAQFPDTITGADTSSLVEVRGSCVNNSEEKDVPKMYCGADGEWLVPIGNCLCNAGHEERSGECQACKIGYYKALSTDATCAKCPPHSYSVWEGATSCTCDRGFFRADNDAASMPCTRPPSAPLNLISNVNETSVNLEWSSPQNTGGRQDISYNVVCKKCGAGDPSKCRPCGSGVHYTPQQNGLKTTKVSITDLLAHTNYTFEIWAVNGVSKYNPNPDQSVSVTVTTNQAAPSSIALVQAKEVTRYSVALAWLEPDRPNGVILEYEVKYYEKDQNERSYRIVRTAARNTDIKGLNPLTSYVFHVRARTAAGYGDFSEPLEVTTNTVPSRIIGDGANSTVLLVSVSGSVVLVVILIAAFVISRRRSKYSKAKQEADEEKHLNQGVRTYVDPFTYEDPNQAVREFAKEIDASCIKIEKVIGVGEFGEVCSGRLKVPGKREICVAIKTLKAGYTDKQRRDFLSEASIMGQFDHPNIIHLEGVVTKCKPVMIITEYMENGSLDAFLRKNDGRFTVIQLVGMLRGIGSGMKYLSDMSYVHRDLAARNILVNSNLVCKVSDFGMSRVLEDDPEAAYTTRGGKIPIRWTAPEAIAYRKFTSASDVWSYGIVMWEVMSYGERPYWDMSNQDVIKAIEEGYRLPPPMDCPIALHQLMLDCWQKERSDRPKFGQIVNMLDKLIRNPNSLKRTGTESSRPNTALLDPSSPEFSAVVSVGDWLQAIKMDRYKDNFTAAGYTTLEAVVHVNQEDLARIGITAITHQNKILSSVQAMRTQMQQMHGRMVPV

Structure (SMILES) | residual activity [1] [%] | residual activity [2] [%] | residual activity [3] [%] | residual activity [4] [%] | residual activity [5] [%] | residual activity [6] [%] | residual activity [7] [%] | residual activity [8] [%] | residual activity [9] [%] | residual activity [10] [%] | residual activity [11] [%] | residual activity [12] [%] | residual activity [13] [%] | residual activity [14] [%] | residual activity [15] [%] | residual activity [16] [%] | residual activity [17] [%] | residual activity [18] [%] | residual activity [19] [%] | residual activity [20] [%]
N#C/C(=C(\N)Sc1ccc(N)cc1)c1ccccc1C(F)(F)F | 118 | 105 | 95 | 94 | 82 | 98 | 111 | 96 | 99 | 116 | 112 | 98 | 95 | 99 | 89 | 85 | 87 | 110 | – | –
O=C(Nc1cccc(Nc2nccc(Nc3cccc(C(F)(F)F)c3)n2)c1)C1CC1 | 10 | 95 | 96 | 22 | 22 | 79 | 19 | 95 | 47 | 102 | 92 | 99 | 80 | 81 | 43 | 97 | 67 | 62 | 61 | 19
